For some of these results: Measured potencies and affinities stand elsewhere.

This passage reports Percent Effect results from ChEMBL document CHEMBL3988442, “University of Dundee, Small-Polar-MMV Screening Library” (2021).

Holding throughout (design): scale not given: direction of the effect not stated beside the values
Assay [1] has as its target Protein translocase subunit SecA (Escherichia coli (strain K12)) (UniProt P10408). Briefly: Assay to Identify E. coli SecA ATPase Inhibitors. The following applies: 30 µM. Format: functional.
The target of assay [2] is T1, Ubiquitin-activating enzyme e1, putative (Leishmania donovani (strain BPK282A1)) (UniProt E9BSI1).
T1 sequence (whole entry): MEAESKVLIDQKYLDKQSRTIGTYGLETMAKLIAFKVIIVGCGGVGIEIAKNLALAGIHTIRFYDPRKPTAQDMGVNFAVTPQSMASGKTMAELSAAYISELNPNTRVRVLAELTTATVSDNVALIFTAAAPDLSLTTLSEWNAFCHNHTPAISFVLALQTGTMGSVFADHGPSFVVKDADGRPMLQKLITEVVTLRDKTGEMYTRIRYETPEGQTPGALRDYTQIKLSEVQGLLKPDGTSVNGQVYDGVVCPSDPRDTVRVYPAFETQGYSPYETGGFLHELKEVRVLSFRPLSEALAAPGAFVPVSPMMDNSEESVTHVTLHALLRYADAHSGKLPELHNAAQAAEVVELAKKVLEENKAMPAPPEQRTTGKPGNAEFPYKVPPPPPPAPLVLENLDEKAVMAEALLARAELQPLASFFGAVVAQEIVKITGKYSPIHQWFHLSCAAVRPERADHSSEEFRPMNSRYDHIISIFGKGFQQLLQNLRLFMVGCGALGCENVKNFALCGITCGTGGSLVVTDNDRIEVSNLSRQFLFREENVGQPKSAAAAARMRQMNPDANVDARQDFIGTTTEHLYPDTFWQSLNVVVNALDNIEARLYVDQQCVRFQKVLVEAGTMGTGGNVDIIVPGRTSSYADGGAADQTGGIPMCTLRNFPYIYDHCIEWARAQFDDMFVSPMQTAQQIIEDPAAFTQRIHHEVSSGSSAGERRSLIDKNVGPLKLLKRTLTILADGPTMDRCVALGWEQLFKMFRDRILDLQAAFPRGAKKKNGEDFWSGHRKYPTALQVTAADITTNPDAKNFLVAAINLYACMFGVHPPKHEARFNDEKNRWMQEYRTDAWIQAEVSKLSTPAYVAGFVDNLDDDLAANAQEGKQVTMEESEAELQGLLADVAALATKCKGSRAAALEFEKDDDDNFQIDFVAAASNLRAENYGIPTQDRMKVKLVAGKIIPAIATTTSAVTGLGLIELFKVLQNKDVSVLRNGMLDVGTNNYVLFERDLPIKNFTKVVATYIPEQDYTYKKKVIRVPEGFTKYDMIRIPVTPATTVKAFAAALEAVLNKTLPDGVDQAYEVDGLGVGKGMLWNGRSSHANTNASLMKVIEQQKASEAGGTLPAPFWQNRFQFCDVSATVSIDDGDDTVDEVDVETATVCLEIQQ
Briefly: Leishmania donovani Ubiquitin Activating Enzyme (LdE1). It counts as functional. The following applies: 30 µM.

Assay [3] deals with AMP-activated protein kinase, AMPK (Homo sapiens) (UniProt P54646+O43741+P54619+Q9UGJ0+Q9Y478+Q13131+Q9UGI9). The assay can be described thus: AMP-dependent Kinase enzyme assay. An in vitro enzyme assay that detects ADP turnover that is directly proportional to AMPK activity. This uses naive AMPK that is activated during the assay with MK-8722. The following applies: 30 µM. Format: functional.

For assay [4], the target named is Sialic acid-binding Ig-like lectin 9 (Homo sapiens) (UniProt Q9Y336). The assay can be described thus: Hs-Siglec9 ALPHAscreen SOP 20170721. The following applies: 10 µM.
Sialic acid-binding Ig-like lectin 9 (Homo sapiens), sequence (Q9Y336 whole entry): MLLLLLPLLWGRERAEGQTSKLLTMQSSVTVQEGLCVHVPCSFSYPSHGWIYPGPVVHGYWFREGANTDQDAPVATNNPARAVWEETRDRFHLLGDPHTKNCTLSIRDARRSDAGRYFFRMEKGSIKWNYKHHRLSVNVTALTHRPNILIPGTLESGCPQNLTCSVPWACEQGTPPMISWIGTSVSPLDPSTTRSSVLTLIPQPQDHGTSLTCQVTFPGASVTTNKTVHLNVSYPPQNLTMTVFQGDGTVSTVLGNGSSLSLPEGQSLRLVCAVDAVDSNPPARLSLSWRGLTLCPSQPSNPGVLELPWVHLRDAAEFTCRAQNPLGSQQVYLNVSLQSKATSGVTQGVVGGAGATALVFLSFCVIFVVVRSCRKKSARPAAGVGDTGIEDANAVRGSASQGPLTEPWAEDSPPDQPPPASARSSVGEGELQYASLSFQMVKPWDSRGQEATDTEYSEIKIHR
The subject of another assay is Trypanosoma cruzi. The assay can be described thus: Trypanosoma cruzi phosphomannomutase and mannose-1-phosphate guanylyltransferase assay. Format: functional. The following applies: 10 µM.
The target in assay [5] is T2, Arginase-2, mitochondrial (Homo sapiens) (UniProt P78540).
T2 sequence (whole entry): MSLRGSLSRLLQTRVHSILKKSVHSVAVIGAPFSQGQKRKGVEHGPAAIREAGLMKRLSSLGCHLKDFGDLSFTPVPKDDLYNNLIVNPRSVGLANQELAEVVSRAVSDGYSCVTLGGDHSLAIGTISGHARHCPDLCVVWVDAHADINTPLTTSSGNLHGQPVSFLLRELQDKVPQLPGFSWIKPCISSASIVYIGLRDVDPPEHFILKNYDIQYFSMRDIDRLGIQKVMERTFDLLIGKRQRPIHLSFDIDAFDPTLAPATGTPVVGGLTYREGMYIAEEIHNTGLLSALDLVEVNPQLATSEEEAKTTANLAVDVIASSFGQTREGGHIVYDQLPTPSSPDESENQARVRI
Briefly: in vitro enzyme assay to detect the production of urea directly proportional to the activity of Arginase II. Also: in the data most compounds retested in dose-response had high values. Format: functional. The following applies: 33.3 µM.

In assay [6] the target is T3, Proteasome subunit beta (Trypanosoma cruzi) (UniProt O96673).
T3 sequence (whole entry): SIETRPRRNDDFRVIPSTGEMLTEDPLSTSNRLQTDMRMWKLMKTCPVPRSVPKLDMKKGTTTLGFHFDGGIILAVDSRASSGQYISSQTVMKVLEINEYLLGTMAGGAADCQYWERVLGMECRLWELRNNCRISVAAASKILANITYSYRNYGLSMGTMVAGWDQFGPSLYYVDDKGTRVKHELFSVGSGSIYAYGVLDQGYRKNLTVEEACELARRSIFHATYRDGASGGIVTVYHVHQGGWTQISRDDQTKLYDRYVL
Briefly: Trypanosoma cruzi proteasome chymotrypsin-like activity (TcProtChymo) assay. Also: in the data most compounds retested in dose-response had high values. Format: functional. The following applies: 9.37 µM.

The species named for the next assay is Homo sapiens. The assay can be described thus: To identify inhibition of the IFN signalling (Jak-Stat) pathway via expression of an eGFP reporter gene under the control of an IFN-stimulated response element (ISRE) containing MxA promoter. Format: functional. The following applies: 30 µM. In general terms: Reporter assays use an easily measured gene product as a stand-in for the process of interest.

The target of assay [7] is T4, Tyrosyl-tRNA synthetase, putative (Trypanosoma cruzi (strain CL Brener)) (UniProt Q4DSP6).
T4 sequence (whole entry): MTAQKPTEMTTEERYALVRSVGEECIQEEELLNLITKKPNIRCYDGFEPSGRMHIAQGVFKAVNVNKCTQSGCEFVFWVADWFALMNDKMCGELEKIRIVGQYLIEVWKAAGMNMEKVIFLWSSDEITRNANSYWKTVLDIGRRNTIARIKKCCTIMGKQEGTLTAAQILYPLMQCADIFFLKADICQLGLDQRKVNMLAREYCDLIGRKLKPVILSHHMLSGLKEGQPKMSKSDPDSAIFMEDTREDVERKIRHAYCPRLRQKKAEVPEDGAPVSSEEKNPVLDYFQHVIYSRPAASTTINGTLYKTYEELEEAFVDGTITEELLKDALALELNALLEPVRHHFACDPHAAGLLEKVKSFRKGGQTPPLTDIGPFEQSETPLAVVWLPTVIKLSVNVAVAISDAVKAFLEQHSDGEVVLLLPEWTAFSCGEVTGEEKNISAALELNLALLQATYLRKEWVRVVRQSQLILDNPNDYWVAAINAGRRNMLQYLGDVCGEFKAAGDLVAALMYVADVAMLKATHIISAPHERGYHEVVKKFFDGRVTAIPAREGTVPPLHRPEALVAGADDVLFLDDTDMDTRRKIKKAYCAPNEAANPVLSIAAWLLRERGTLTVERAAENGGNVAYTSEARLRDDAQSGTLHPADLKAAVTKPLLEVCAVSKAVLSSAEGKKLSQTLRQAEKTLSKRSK
Briefly: Trypanosoma cruzi tyrosyl tRNA synthetase (TcYRS) _High Tyrosine SOP. Also: in the data most compounds retested in dose-response had high values. It counts as functional. The following applies: 30 µM.

In assay [8] the target is T4, Tyrosyl-tRNA synthetase, putative (Trypanosoma cruzi (strain CL Brener)). The assay can be described thus: Trypanosoma cruzi tyrosyl tRNA synthetase (TcYRS) SOP. It counts as functional. The following applies: 30 µM.
Assay [9] concerns the target Chromo domain-containing protein 1 (Saccharomyces cerevisiae (strain ATCC 204508 / S288c) (Baker's yeast)) (UniProt P32657). The assay can be described thus: ScCHD-1 Enzyme Inhibition Assay. Also: in the data most compounds retested in dose-response had high values. Format: functional. The following applies: 30 µM.

Protein translocase subunit SecA (Escherichia coli (strain K12)), sequence (P10408 whole entry): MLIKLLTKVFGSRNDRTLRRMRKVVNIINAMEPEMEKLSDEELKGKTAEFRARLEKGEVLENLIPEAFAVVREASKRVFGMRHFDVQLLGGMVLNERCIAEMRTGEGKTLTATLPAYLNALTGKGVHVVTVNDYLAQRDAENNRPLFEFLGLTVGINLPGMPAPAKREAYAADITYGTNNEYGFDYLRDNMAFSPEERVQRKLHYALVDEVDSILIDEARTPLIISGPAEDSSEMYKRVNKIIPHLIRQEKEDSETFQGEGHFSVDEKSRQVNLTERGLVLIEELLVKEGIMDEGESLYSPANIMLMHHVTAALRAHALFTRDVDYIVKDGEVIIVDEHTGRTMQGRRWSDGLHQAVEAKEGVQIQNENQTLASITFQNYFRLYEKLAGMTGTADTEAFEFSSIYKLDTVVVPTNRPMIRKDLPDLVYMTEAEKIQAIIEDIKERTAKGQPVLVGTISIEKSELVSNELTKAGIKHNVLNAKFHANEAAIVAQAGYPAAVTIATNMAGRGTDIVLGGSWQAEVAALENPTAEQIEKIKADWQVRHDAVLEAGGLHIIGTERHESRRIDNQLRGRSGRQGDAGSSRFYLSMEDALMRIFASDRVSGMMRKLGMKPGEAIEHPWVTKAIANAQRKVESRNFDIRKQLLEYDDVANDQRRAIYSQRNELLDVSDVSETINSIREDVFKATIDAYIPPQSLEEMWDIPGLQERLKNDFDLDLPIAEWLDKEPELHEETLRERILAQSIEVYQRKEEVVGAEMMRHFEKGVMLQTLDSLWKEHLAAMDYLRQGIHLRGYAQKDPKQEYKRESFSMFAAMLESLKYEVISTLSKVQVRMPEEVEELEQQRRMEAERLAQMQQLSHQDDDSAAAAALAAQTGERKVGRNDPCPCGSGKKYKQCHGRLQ
Chromo domain-containing protein 1 (Saccharomyces cerevisiae (strain ATCC 204508 / S288c) (Baker's yeast)), sequence (P32657 whole entry, the tested form may be a part): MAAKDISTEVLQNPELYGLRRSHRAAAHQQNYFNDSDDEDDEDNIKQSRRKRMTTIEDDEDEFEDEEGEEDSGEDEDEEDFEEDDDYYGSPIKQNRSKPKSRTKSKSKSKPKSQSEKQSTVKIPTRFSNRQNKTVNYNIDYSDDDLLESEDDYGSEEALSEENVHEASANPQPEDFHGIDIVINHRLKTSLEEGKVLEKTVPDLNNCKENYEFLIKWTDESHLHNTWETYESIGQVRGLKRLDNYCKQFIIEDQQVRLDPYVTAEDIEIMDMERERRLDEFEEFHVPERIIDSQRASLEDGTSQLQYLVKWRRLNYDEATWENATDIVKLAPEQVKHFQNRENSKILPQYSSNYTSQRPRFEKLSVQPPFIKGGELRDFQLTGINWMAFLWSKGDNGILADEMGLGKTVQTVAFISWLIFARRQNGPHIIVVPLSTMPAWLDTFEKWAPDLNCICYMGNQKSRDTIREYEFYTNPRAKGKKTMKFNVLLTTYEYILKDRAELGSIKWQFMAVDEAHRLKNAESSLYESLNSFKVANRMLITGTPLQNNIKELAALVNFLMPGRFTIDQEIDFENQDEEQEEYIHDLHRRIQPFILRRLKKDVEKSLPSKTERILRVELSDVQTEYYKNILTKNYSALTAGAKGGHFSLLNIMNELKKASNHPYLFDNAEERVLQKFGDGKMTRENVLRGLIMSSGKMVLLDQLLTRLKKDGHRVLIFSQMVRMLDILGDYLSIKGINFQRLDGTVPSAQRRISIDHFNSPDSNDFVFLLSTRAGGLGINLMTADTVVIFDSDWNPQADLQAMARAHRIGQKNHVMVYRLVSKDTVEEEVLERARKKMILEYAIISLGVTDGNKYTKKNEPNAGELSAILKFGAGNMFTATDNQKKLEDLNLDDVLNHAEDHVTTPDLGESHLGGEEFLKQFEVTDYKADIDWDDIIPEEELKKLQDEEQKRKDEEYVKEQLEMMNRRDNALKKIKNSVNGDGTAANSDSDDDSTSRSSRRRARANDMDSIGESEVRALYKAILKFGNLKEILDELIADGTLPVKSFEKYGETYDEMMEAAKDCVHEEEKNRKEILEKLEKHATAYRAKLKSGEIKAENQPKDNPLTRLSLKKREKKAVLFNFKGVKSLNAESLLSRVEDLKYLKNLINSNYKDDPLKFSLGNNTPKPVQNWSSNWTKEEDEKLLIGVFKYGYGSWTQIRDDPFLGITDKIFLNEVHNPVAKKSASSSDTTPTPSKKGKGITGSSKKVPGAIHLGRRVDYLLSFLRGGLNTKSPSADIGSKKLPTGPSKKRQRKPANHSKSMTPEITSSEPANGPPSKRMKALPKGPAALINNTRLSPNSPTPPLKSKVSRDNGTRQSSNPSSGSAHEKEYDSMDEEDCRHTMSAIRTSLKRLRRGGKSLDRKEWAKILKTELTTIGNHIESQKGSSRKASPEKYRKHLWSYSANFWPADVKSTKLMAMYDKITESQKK

`O=C(c1n[nH]c2ccccc12)N1CCCC1c1noc(C2CC2)n1` (stereo not drawn): the Percent Effect in [1] was -4.36%; in [2] it was 7.59%; in assay [3], -0.141%; in [4] it was 0.249%; in the assay with Trypanosoma cruzi it was 8.4%; in [5] it was 5.32%. In addition, the Percent Effect in [6] is 1.39%; in the assay filed under Homo sapiens, -4.43%; in assay [7] it was 4.43%; in [8] it was 13.9%; in assay [9], -5.81%.
For `Clc1ccccc1C1(c2ccnc(CC3CC3)n2)CCNCC1`, the Percent Effect is -2.96% in [1]; -7.79% in [2]; -1.73% in assay [3]; 13.8% in [4]; 6.59% in the assay on Trypanosoma cruzi; -80% in assay [5]. Moreover, the Percent Effect was 13.1% in [6]; -7.99% in the assay filed under Homo sapiens; 8.6% in assay [7]; 16.1% in assay [8]; -0.745% in assay [9].
As to `Cc1ccc(C)n1-c1ccc(C(=O)NCCNc2ncccn2)cc1`, the Percent Effect in [1] is -1.31%; in assay [2], 7.89%; in [3], -10.7%; in [4], -3.65%; in the assay with Trypanosoma cruzi, 3.46%; in assay [5] it was -6.83%. Further, the Percent Effect in assay [6] was 15%; in the assay filed under Homo sapiens, -6.26%; in [7], 9.36%; in assay [8], 18.5%; in [9], 0.738%.
As to `CC(C)Oc1cc(N2CCC(N3CCC(O)CC3)CC2)nc(N)n1`, the Percent Effect in assay [1] was 0.0362%; in assay [2], 8.11%; in assay [3], -10%; in assay [4], 8.23%; in the assay with Trypanosoma cruzi, 4.63%; in assay [5], -0.476%. Besides, the Percent Effect in assay [6] is 11%; in the assay listed under Homo sapiens it was 12.1%; in assay [7], 8.99%; in assay [8] it was 17.1%; in [9], -4.42%.
On to `Cc1ccc2cc(CNCCCO)c(=O)[nH]c2c1`, for which the Percent Effect was 2.35% in assay [1]; 9.46% in [2]; 7.11% in assay [3]; -4.27% in assay [4]; -5.34% in the assay with Trypanosoma cruzi; 4.41% in assay [5]. Moreover, the Percent Effect is 5.15% in assay [6]; 8.44% in the assay filed under Homo sapiens; 1.07% in assay [7]; 9.09% in assay [8]; -13.8% in assay [9].
In the case of `CN(Cc1nnc(-c2ccco2)o1)CC1CCCN1c1cccnn1` (stereo not drawn), the Percent Effect in assay [1] is -4.76%; in [2] it was 10.4%; in assay [3], -4.64%; in [4], -13.5%; in the assay on Trypanosoma cruzi, -0.881%; in assay [5], 2.32%. For the same compound, the Percent Effect in assay [6] was 21.9%; in the assay listed under Homo sapiens it was 15.6%; in assay [7] it was 4.76%; in assay [8], 9.41%; in [9] it was -19.2%.
In the case of `CN(C)C(=O)NC1COC2(CCN(Cc3ccccc3)CC2)C1` (stereo not drawn), the Percent Effect was -6.16% in assay [1]; 0% in assay [2]; 7.68% in assay [3]; -1.66% in [4]; -3.94% in the assay with Trypanosoma cruzi; 1.17% in assay [5]. Besides, the Percent Effect in assay [6] was 6.26%; in the assay filed under Homo sapiens it was 21.5%; in assay [7], -3.19%; in assay [8] it was -6.41%; in [9], -1.6%.
With `COCC1CN(C(=O)c2cccn2C)Cc2nccn2C1` (stereo not drawn), the Percent Effect is -0.683% in assay [1]; 10.7% in assay [2]; 12.7% in [3]; -7.24% in assay [4]; -5.32% in the assay with Trypanosoma cruzi; 1.63% in assay [5]. In addition, the Percent Effect in [6] was 13.8%; in the assay listed under Homo sapiens it was 10.6%; in [7], 2.13%; in assay [8], 11.5%; in [9], -4.6%.
